Molecules are shown by their SMILES. The source made the active and inactive calls. How the source made its calls: active means hit-call score of the fitted dose curve at least 0.9, where 1 is the maximum; inactive means score below 0.9.

The source of these data is PubChem BioAssay (EPA / NIEHS).

Assay [1] is described as follows: ATG_CRE_CIS: Attagene CIS-FACTORIAL HepG2 Assay for human cAMP Responsive Element (CRE) binding protein 3 (AID 2282926). The conditions noted are these: HepG2 CRE cis-reporter, Attagene multiplexed mRNA; actives raise or lower the signal. In a few lines: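 Multiplexed transcription-unit reporters transfected into HepG2; 24 h dosing; RT-PCR/capillary electrophoresis fluorescence read-out; bidirectional fit vs DMSO.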

In assay [2] the target is CCAAT/enhancer-binding protein beta (Homo sapiens) (UniProt P17676). The assay can be described thus: ATG_C_EBP_CIS: Attagene CIS-FACTORIAL HepG2 Assay for human CCAAT/Enhancer Binding Protein (C/EBP) beta (AID 2282927). The conditions noted are these: HepG2 Attagene cis-factorial transcription factor reporter; actives raise or lower the signal. In a few lines: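 Endogenous C/EBPb-driven reporter transcripts measured in transfected human HepG2 cells at 24 h via RT-PCR and capillary electrophoresis of labelled fragments. Activity fitted in both directions relative to DMSO baseline.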

Assay [3] in a line: ATG_CMV_CIS: Attagene CIS-FACTORIAL HepG2 Assay for human CMV (Internal Marker) (AID 2282928).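 Further: endpoint acts as a background internal control marker rather than a target.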 To be noted: HepG2 CMV promoter reporter, transcription factor profiling; actives raise or lower the signal. In a few lines: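 Cell system: HepG2, transiently transfected multiple reporter units under cis promoters. Exposure: 24 h. Detection: RT-PCR, FAM labeling, HpaI digestion, capillary electrophoresis. Analysis: bidirectional, DMSO baseline.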

The nature of assay [4]: ATG_DR4_LXR_CIS: Attagene CIS-FACTORIAL HepG2 Assay for human Liver X Receptor (LXR), DR4 submotif (AID 2282929). The conditions noted are these: HepG2 Attagene DR4 cis-reporter, mRNA transcription; actives raise or lower the signal. An outline of the steps: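 Measures endogenous transcription factor activity via a DR4-driven reporter transcript in human HepG2 cells. Compounds incubated 24 h; mRNA quantified by RT-PCR and capillary electrophoresis, analysed as gain or loss of signal versus DMSO.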

Assay [5] in a line: ATG_AP_1_CIS: Attagene CIS-FACTORIAL HepG2 Assay for human Activator Protein 1 (AP-1) (AID 2282931). The conditions noted are these: HepG2 Attagene cis-factorial AP-1 reporter mRNA; actives raise or lower the signal. An outline of the steps:
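Bidirectional concentration-response fitting against DMSO controls. Underlying signal: reporter mRNA from cis-promoter constructs in transiently transfected HepG2, measured after 24 h by RT-PCR and capillary electrophoresis.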

Assay [6] is described as follows: ATG_BRE_CIS: Attagene CIS-FACTORIAL HepG2 Assay for human Bone Morphogenetic Protein (BMP) Response Element (BRE) (AID 2282933). The conditions noted are these: HepG2 BMP response element reporter, Attagene transcription factor profiling; actives raise or lower the signal. An outline of the steps:
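Read-out: reporter mRNA induction quantified by RT-PCR and capillary electrophoresis after 24 h chemical exposure of transfected HepG2 cells. Endogenous factor activity on the BMP response element; gain or loss fitted against DMSO baseline.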

Assay [7] is described as follows: ATG_E_Box_CIS: Attagene CIS-FACTORIAL HepG2 Assay for human Enhancer Box (E-box) (AID 2282936). The conditions noted are these: HepG2 E-box cis-reporter transcription, actives raise or lower the signal. An outline of the steps: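 Cells: HepG2 (human liver), transient MRTU transfection. Exposure 24 h. RNA → oligo(dT) RT → PCR → 6-FAM label → HpaI → CE. Activity fitted both directions relative to DMSO.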

Assay [8] in a line: ATG_M_19_CIS: Attagene CIS-FACTORIAL HepG2 Assay for M19 Transcription Factor (Internal Marker) (AID 2282939). To be noted: HepG2 Attagene CIS-FACTORIAL M19 internal marker reporter; actives raise or lower the signal. An outline of the steps:
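Readout: fluorescent reporter-transcript fragments by capillary electrophoresis after RT-PCR. Human HepG2 liver cells carried transfected MRTU constructs reporting endogenous transcription-factor activity; exposure 24 h. Gain or loss of signal fitted relative to DMSO.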

The nature of assay [9]: ATG_GATA_CIS: Attagene CIS-FACTORIAL HepG2 Assay for human GATA Binding Protein (AID 2282944). The conditions noted are these: HepG2 GATA cis-element reporter, Attagene multiplex mRNA; actives raise or lower the signal. In a few lines: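 Read-out: fluorescent reporter mRNA fragments resolved by capillary electrophoresis after RT-PCR. Human liver HepG2 cells carried transiently transfected cis-regulated reporter constructs; chemicals incubated 24 h; gain or loss of signal fitted relative to DMSO.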

Assay [10] is described as follows: ATG_ISRE_CIS: Attagene CIS-FACTORIAL HepG2 Assay for human Interferon Regulatory Factor 1 (IRF1) binding to an Interferon-Stimulated Response Element (ISRE) (AID 2282948). The conditions noted are these: HepG2 ISRE cis-reporter (Attagene), mRNA transcription readout; actives raise or lower the signal. In a few lines:
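Quantitation relies on labelled RT-PCR fragments separated by capillary electrophoresis. Human HepG2 cells bearing cis-promoter reporter constructs were treated 24 h; DMSO served as baseline for bidirectional fitting.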

A short description of assay [11]: ATG_M_32_CIS: Attagene CIS-FACTORIAL HepG2 Assay for M32 Transcription Factor (Internal Marker) (AID 2282949).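 Further: background control marker of the multiplexed CIS panel rather than a real target.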 To be noted: HepG2 Attagene cis-factorial M32 reporter, mRNA; actives raise or lower the signal. An outline of the steps: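 Fluorescent capillary electrophoresis peaks of HpaI-digested, FAM-labelled RT-PCR reporter products give the signal. Source: transiently transfected human liver HepG2 cells, 24 h after chemical dosing; bidirectional fitting against DMSO.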

Assay [12] in a line: ATG_M_06_CIS: Attagene CIS-FACTORIAL HepG2 Assay for M06 Transcription Factor (Internal Marker) (AID 2282950). To be noted: HepG2 Attagene CIS-FACTORIAL M06 internal marker reporter; actives raise or lower the signal. An outline of the steps:
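Terse: HepG2, transient MRTU transfection (FuGene 6), 24 h dosing; total RNA, oligo(dT) RT, PCR, FAM label, HpaI cut, capillary electrophoresis; bidirectional fit vs DMSO baseline; background-control endpoint.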

Assay [13] in a line: ATG_MRE_CIS: Attagene CIS-FACTORIAL HepG2 Assay for human Metal Responsive Element (MRE) (AID 2282954). To be noted: HepG2 MRE cis-reporter transcription, Attagene multiplex; actives raise or lower the signal. In a few lines:
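Transient MRTU transfection of HepG2 (FuGene 6); 24 h dosing; total RNA → oligo(dT) RT, PCR, 6-FAM primer extension, HpaI cut, CE. Bidirectional fit vs DMSO.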

Assay [14] has as its target Paired box protein Pax-6 (Homo sapiens) (UniProt P26367). Put plainly: ATG_Pax6_CIS: Attagene CIS-FACTORIAL HepG2 Assay for human Paired Box 6 (PAX6) (AID 2282956). The conditions noted are these: HepG2 CIS-FACTORIAL PAX6 reporter transcription, RNA readout; actives raise or lower the signal. In a few lines: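 After twenty-four hours of chemical exposure, transfected HepG2 cells are harvested for RNA. Cis-promoter reporter transcripts are amplified, fluorescently labelled and sized by capillary electrophoresis, with gain and loss of signal scored against DMSO.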

A short description of assay [15]: ATG_PXRE_CIS: Attagene CIS-FACTORIAL HepG2 Assay for human Pregnane X Receptor Element (PXRE) (AID 2282957). The conditions noted are these: HepG2 Attagene CIS-FACTORIAL PXRE reporter, mRNA; actives raise or lower the signal. In a few lines: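 Cells: HepG2, transiently transfected reporter units under cis promoter control. Exposure: 24 h. Detection: reporter mRNA via RT-PCR/CE fluorescence; bidirectional fitting, DMSO-referenced.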

Assay [16] in a line: ATG_Sox_CIS: Attagene CIS-FACTORIAL HepG2 Assay for human SRY-box transcription factor (SOX) (AID 2282960). To be noted: HepG2 Attagene cis-factorial SOX reporter, mRNA; actives raise or lower the signal. An outline of the steps:
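After 24 h of chemical treatment, transfected HepG2 reporter cells are lysed for total RNA. Transcript levels come from RT-PCR with labelled primer extension and capillary electrophoresis, analysed bidirectionally versus DMSO.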

Assay [17] has as its target Transcription factor Sp1 (Homo sapiens) (UniProt P08047). Put plainly: ATG_Sp1_CIS: Attagene CIS-FACTORIAL HepG2 Assay for human Specificity Protein 1 (Sp1) (AID 2282961). To be noted: HepG2 Sp1 cis-reporter transcription, actives raise or lower the signal. In a few lines: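 Sp1-driven reporter mRNA, read as capillary electrophoresis fluorescence after RT-PCR, in transiently transfected HepG2 cells dosed for 24 h; signal change in either direction relative to DMSO.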

Assay [18] in a line: ATG_TA_CIS: Attagene CIS-FACTORIAL HepG2 Assay for human TA Basal Promoter (AID 2282964). The conditions noted are these: HepG2 Attagene CIS-factorial TA basal promoter reporter; actives raise or lower the signal. An outline of the steps:
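Transfected HepG2, 24 h compound exposure; RNA → RT-PCR → FAM primer extension → HpaI cut → CE fluorescence. Gain/loss-of-signal fitted against DMSO negative control. Background-control readout.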

The nature of assay [19]: ATG_TCF_b_cat_CIS: Attagene CIS-FACTORIAL HepG2 Assay for human T-Cell-Factor with beta-catenin (TCF/b-cat) (AID 2282965). The conditions noted are these: HepG2 TCF/beta-catenin cis-reporter transcription, actives raise or lower the signal. An outline of the steps: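 Endogenous TCF/LEF activity read as reporter transcript level via RT-PCR and capillary electrophoresis fluorescence in transfected HepG2, 24 h exposure; gain or loss of signal fitted against DMSO controls.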

Assay [20] in a line: ATG_TAL_CIS: Attagene CIS-FACTORIAL HepG2 Assay for human TAL Basal Promoter (AID 2282966).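 Further: background control endpoint measuring basal TAL promoter reporter mRNA not a specific factor.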 The conditions noted are these: HepG2 Attagene cis-factorial TAL promoter reporter; actives raise or lower the signal. An outline of the steps:
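RT-PCR plus capillary electrophoresis quantifies reporter mRNA induction in transiently transfected HepG2 cells after 24 h chemical treatment. DMSO serves as negative control and baseline for bidirectional fitting.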

Chain of CCAAT/enhancer-binding protein beta (Homo sapiens) (P17676 whole entry, looked up, the tested form may be a part): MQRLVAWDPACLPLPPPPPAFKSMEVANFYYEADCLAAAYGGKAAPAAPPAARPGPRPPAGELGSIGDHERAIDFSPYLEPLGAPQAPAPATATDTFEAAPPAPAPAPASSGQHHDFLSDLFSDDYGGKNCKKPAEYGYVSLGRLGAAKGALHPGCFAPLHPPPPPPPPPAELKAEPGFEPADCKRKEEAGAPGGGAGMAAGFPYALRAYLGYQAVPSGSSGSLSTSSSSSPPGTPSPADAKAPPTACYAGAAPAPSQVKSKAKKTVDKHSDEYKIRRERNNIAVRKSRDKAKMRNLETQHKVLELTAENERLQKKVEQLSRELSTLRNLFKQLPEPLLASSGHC
Chain of Paired box protein Pax-6 (Homo sapiens) (P26367 whole entry, looked up): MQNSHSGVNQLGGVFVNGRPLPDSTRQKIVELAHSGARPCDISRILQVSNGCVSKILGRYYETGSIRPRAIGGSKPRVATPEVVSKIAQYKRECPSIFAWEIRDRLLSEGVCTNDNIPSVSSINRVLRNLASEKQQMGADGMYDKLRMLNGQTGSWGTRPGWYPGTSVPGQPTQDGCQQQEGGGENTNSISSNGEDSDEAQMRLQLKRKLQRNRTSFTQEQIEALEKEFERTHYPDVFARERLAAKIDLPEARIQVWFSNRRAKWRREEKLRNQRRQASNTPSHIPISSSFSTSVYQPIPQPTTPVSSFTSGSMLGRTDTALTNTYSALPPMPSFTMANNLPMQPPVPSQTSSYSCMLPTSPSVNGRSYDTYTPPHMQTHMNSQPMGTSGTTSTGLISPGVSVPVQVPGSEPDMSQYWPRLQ
Chain of Transcription factor Sp1 (Homo sapiens) (P08047 whole entry, looked up): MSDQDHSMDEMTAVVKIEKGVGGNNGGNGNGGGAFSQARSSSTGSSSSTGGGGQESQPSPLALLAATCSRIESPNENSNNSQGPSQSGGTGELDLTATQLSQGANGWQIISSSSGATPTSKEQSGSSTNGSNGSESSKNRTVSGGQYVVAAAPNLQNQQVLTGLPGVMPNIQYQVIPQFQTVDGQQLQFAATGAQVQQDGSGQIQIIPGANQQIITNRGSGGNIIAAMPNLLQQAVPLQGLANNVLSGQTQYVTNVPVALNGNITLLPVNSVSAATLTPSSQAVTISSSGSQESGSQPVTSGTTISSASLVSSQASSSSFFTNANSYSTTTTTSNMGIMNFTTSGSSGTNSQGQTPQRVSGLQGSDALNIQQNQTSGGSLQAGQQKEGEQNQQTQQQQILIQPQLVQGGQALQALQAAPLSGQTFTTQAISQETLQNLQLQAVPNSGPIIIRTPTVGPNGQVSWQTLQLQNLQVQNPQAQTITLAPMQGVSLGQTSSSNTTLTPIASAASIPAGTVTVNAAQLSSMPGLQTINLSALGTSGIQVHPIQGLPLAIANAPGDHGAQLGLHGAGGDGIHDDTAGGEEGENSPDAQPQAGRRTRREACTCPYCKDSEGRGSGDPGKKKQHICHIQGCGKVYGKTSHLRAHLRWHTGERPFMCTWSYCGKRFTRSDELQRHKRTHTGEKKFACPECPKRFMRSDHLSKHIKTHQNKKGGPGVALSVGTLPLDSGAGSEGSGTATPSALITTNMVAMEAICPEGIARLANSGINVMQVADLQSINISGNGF

For orientation: AC50 means the concentration giving half of the maximal activity seen. On to `Cc1cc(-n2nc3ccc(Cl)cc3n2)c(O)c(C(C)(C)C)c1`, for which the molecule was called inactive in assay [1], in assay [2], in assay [3], in [4], in [5] and in assay [6]. In addition, the result in assay [7], in assay [8], in assay [9], in assay [10], in assay [11] and in assay [12] was inactive. In addition, the molecule was called inactive in assay [13], in assay [14], in [16], in assay [17], in [18] and in [19]. Besides, the molecule was classed as inactive in [20]. For the same molecule, in assay [15], the AC50 was 2.86 µM (active).
For `C[Si](C)(C)O[Si](C)(C)O[Si](C)(C)C`, the call in assay [1], in [2], in [3], in assay [4], in assay [5] and in [6] was inactive. Also, the outcome in assay [7], in [8], in [9], in [10], in assay [11] and in [12] was inactive. Besides, the outcome in [13], in assay [14], in assay [15], in assay [16], in assay [17] and in assay [18] was inactive. The molecule was called inactive in [19] and in assay [20].
In the case of `OCCN(CCO)c1cccc(Cl)c1`, the result in assay [1], in assay [2], in assay [3], in assay [4], in [5] and in [6] was inactive. Besides, the outcome in assay [7], in assay [8], in assay [9], in assay [10], in [11] and in [12] was inactive. Also, the outcome in assay [13], in assay [14], in assay [16], in [17], in assay [18] and in assay [19] was inactive. Further, the outcome in assay [20] was inactive. For the same molecule, the AC50 in [15] is 52.4 µM (active).
With `CCCCn1cc[n+](C)c1`, the call in assay [1], in [2], in assay [3], in [4], in assay [5] and in assay [6] was inactive. Further, the result in assay [7], in assay [8], in assay [9], in assay [10], in assay [11] and in [12] was inactive. The molecule was called inactive in assay [13], in assay [14], in [15], in [16], in assay [17] and in [18]. Moreover, the molecule was called inactive in assay [19] and in assay [20].
Turning to `CCCCCCCCCCC1CO1` (stereo not given), the call in assay [1], in assay [2], in assay [3], in assay [4], in assay [6] and in assay [7] was inactive. For the same molecule, the outcome in assay [8], in [9], in assay [10], in assay [11], in assay [12] and in assay [14] was inactive. The molecule was classed as inactive in assay [16], in [19] and in [20]. Moreover, the AC50 is 164 µM (active) in assay [5]; 152 µM (active) in assay [13]; 27 µM (active) in [15]; 154 µM (active) in [17]; 153 µM (active) in [18].
As to `CN(C)CCC(c1ccc(Cl)cc1)c1ccccn1` (stereo not given), the call in assay [1], in assay [2], in assay [3], in assay [4], in [5] and in assay [6] was inactive. Moreover, the result in [7], in assay [8], in assay [9], in assay [11], in assay [12] and in assay [13] was inactive. The call in [14], in assay [15], in [16], in [17], in [18] and in assay [19] was inactive. In addition, the call in assay [20] was inactive. Further, the concentration at half-maximal activity (AC50) in assay [10] is 125 µM (active).
For the molecule `NC(N)=Nc1nc(CSCCC(N)=NS(N)(=O)=O)cs1`, the result in [1], in assay [2], in [3], in assay [4], in assay [5] and in assay [6] was inactive. Moreover, the result in [7], in [9], in assay [10], in assay [11], in assay [12] and in [13] was inactive. In addition, the molecule was classed as inactive in assay [14], in assay [15], in [16], in [17], in assay [18] and in assay [19]. Moreover, in assay [20], the molecule was classed as inactive. Further, the AC50 in assay [8] is 153 µM (active).
